Screening data deposited in PubChem by National Center for Advancing Translational Sciences (NCATS).
MCF10A rereplic: A quantitative high throughput screen for small molecules that induce DNA re-replication in MCF 10a normal breast cells | MCF 10A DNA re-replication, Hoechst nuclear intensity, 48 h | Potency, µM (series often up to 46.1 µM), without a hit: at the highest dose activity, positive = re-replication, actives largely listed as activators | actives 2.9% (n = 350,000) | AID 624296, 2012; also: % of control where 0% means no effect; nearly all actives have a fitted effect of over 50% in size
KB-3-1 tox: qHTS assay for MDR1-selective chemotherapeutics: Primary screen using the parental adenocarcinoma cell KB-3-1. KB-3-1 viability, CellTiter-Glo ATP luminescence, 72 h. Potency, µM (doses to about 46.1 µM), hits mostly cytotoxic. actives 1.4% (n = 400,000); also: % is scaled to controls: 0 for no effect and ±100 for the full control effect; nearly all actives have a fitted effect of over 60% in size
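Cytotoxicity measured as CellTiter-Glo luminescence after 72 h at 37 C. Compound titrations were pinned onto drug-naive KB-3-1 parental adenocarcinoma cells grown in DMEM with 10% FBS, and normalized data fitted to concentration-response curves.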
KB-V1 MDR tox: qHTS assay for MDR1-selective chemotherapeutics: Primary screen using the drug-selected MDR subline cells KB-V1; KB-V1 MDR cells viability, CellTiter-Glo, 72 h; Potency, µM (titrated, usually from 46.1 µM), most hits filed as cytotoxic; actives 3.4% (n = 400,000); also: % is scaled to controls: 0 for no effect and ±100 for the full control effect; nearly all actives have a fitted effect of over 60% in size
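KB-V1 cells (P-gp-expressing MDR subline of KB-3-1) in phenol-red-free DMEM with 10% FBS were exposed to library compounds over a concentration series for 72 h at 37 degrees C. Viability read by CellTiter-Glo luminescence; concentration-effect curves fitted after normalization.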
SW480 rerep: A quantitative high throughput screen for small molecules that induce DNA re-replication in SW480 colon adenocarcinoma cells; SW480 DNA re-replication, Hoechst DNA content imaging, 48 h; Potency, µM (titrated, usually from 46.1 µM), without a hit: top-dose re-replication activation, most hits filed as activators; actives 1.8% (n = 340,000); also: % of control where 0% means no effect; nearly all actives have a fitted effect of over 55% in size
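Hoechst fluorescence of nuclei (405 nm excitation, 500-530 nm emission) measured by plate-scanning imager after 48 hr compound exposure at 37 C; re-replication scored as increased number of nuclei with elevated intensity.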
HT1080 IDH1KD tx: qHTS for induction of synthetic lethality in tumor cells producing 2HG: qHTS for the HT-1080-IDH1KD cell line; HT-1080 IDH1 knockdown viability, ATP luminescence, 48 h; Potency, µM (top dose mostly 46.1 µM), inactives show at the top dose activity, negative = toxicity, usual class: cytotoxic; actives 2% (n = 360,000); AID 686971, 2013;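 also: 0% = DMSO wells and -100% = cell-free medium wells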
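Cytotoxicity counter-line: IDH1KD HT-1080, 48 h, CellTiter-Glo. Curves classed by r2, magnitude and activity.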
HT1080NT lethal: qHTS for induction of synthetic lethality in tumor cells producing 2HG: qHTS for the HT-1080-NT fibrosarcoma cell line. AID 686970, 2013. HT-1080-NT fibrosarcoma viability, CellTiter-Glo ATP luminescence, 48 h. actives 1.6% (n = 360,000). Potency, µM (top dose mostly 46.1 µM), for inactives: at the top dose activity, negative = less viability, actives largely listed as cytotoxic;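 also: NT is the 2HG producing partner of a matched IDH1 knockdown line; 0% = DMSO-treated cells and -100% = media-only wells without cells; nearly all actives have a fitted effect of over 55% in size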
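Compounds were tested in concentration-response format on HT-1080-NT cells for 48 hours at 37 degrees C. Cell viability came from CellTiter-Glo luminescence; curves were classified by r2, response magnitude and activity.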
Starred values were filed as active, the others as inactive; i = inactive; ? = inconclusive; · = not tested or not shown. Sampled rows, rich in hits. Any-hit rate of the full collection: about 7.9%. Calls follow the shape of the dose curve; as a rule, active = well fitted curve in the direction sought with a large enough effect; inconclusive = small, poorly fitted or top-dose-only effect, or another doubt; inactive = no such curve, though single readings can be large; an effect the other way counts as inactive or inconclusive. Potency is read from the fitted curve at half-maximal effect.

SMILES | MCF10A rereplic | KB-3-1 tox | KB-V1 MDR tox | SW480 rerep | HT1080 IDH1KD tx | HT1080NT lethal
COc1ccc(S(=O)(=O)N(C)C[C@H]2Oc3ccc(NC(=O)NC4CCCCC4)cc3C(=O)N([C@H](C)CO)C[C@@H]2C)cc1 | -7.3% | i | i | -4.1% | -0.2% | -6.9%
COc1ccc(N2CCN(C(=O)CCc3ccc(S(=O)(=O)NC(C)(C)C)cc3)CC2)cc1 | -2.7% | ? | 14.6µM* | ? | -3.7% | -8.7%
C[C@H](O)[C@@H]1CN2CCc3c([nH]c4ccccc34)[C@@H]2C[C@@H]1N(C)C(=O)Nc1ccccc1 | · | i | i | · | 4.6% | -18.6%
CCOC(=O)Nc1ccc(N2CCOCC2)c(S(=O)(=O)Nc2ccc(Cl)cc2)c1 | ? | i | ? | 20.6µM* | ? | ?
COc1cc(N(C)C)ccc1C=c1c2ccccc2n2c1cc(-c1ccccc1)[n+]2C | 8.0% | 1.03µM* | ? | ? | 11.6µM* | ?
CN(C)S(=O)(=O)c1ccc(Cl)c(NC(=O)CN2C(=O)NC3(CCc4ccccc43)C2=O)c1 (stereo not given) | 2.5% | i | i | -33.3% | -7.4% | -4.0%
CO/N=C/c1ccc(Oc2ccc([N+](=O)[O-])cc2[N+](=O)[O-])c(OC)c1 | ? | i | ? | ? | ? | ?
Cc1ccc2nc3c(cc(C(=O)NC4CCCC4)c(=N)n3C(C)C)c(=O)n2c1 | · | i | i | · | · | ·
COc1cccc(N2CCN(Cc3nnnn3C3CCCCC3)CC2)c1 | -0.2% | i | 23.1µM* | 1.2% | -17.2% | -3.0%
c1coc(-c2nnc(SCc3nc4ccccc4[nH]3)o2)c1 | 4.7% | ? | 14.6µM* | -0.8% | -18.8% | -5.6%
O=[N+]([O-])c1ccc(NC(=S)N/C(=N/CS(=O)(=O)c2ccccc2)c2ccccc2)cc1 | 0.4% | i | ? | -2.0% | -9.9% | 0.2%
c1ccc2[nH]c(CSc3ncnc4c3oc3ccccc34)nc2c1 | ? | ? | 4.61µM* | 5.7% | -3.8% | -9.8%
CCOc1ccc(-c2cc3c(=O)n(Cc4nc(-c5ccc(OC)cc5OC)oc4C)ccn3n2)cc1Cl | · | i | i | · | · | ·
Cc1ccc(C(=O)NCC(=O)N(C)CC(=O)Nc2ccccc2Br)s1 | -1.5% | i | 20.6µM* | -3.9% | -0.2% | 3.6%
COc1ccc(S(=O)(=O)N2CCOCC2)cc1NC(=O)CN1CCC(Cc2ccccc2)CC1 | ? | i | 11.6µM* | ? | -20.1% | -14.8%
O=C1N/C(=N\N=C\c2cccs2)SC1Cc1cccc(Cl)c1Cl (stereo not given) | 1.46µM* | 5.17µM* | ? | 7.31µM* | 6.51µM* | 4.61µM*
Cc1cccnc1NC(=O)CSc1ncnc2sc(C)c(C)c12 | 10.0% | i | 14.6µM* | -5.0% | 7.0% | -3.4%
COc1ccccc1CNc1ncc(-c2ccc(F)cc2)n1C | 1.4% | i | i | -40.1% | -7.4% | -13.2%
COCCCN(C(C)=O)c1nc(-c2ccc(OC)cc2)cs1 | ? | 11.6µM* | 7.31µM* | ? | -22.5% | -29.1%
COc1ccc(CNc2ncc(-c3ccc(F)cc3)n2C)c2ccccc12 | ? | i | ? | 2.1% | ? | 23.1µM*
COc1ccc(CNC(=O)c2sc(=O)n(Cc3ccc(S(=O)(=O)N(C)C)cc3)c2C)cc1 | · | ? | ? | · | ? | -21.6%
Cc1cc(C)nc(SCC(=O)NC(=O)c2ccccc2O)n1 | -2.0% | i | i | -1.0% | -3.0% | -5.1%
